Test results from the supplement of paper PMC10849652.
Targets with a hit are over-represented here; the source holds about 8,800 in all. About 0.5% of all pairs of compound and target were hits. A number with no mark means an inactive call.

Assays:
Experiment in all cases: log2 fold change, soluble protein after heating vs DMSO (PISA); higher = thermal stabilisation; K562 lysate, 10 uM; active = over 0.2 and 3.5 SD of the protein, either way, in both replicates (recomputed)
erlotinib = compound: C#Cc1cccc(Nc2ncnc3cc(OCCOC)c(OCCOC)cc23)c1 [erlotinib]
Outline: (§1)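 K562 pellets were dounce-homogenised in PBS pH 7.4 containing 1 mM MgCl2, and the crude extract, at 1 mg/mL protein, was exposed to 10 μM compound for 30 min. Aliquots were heated for 3 min across 48°C-58°C, pooled, brought to 0.5% NP-40 at 4°C and spun at 21,000xg for 90 min, with the supernatant taken as soluble protein. TMTpro 16plex LC-MS/MS with equalised channel sums quantified that protein. Values are log-two fold changes in thermal stability relative to solvent controls, taken from duplicates.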

[1] = compound: C/C(=N\NC(=O)C1=CC(=CC=C1)S(=O)(=O)N2CCOCC2)/C3=C(C=CC(=C3)Cl)O
Outline: as §1

[2] = compound: C1=CC(=CC=C1C2=NC3=C(N2)C=C(C=C3)C(=O)N)OC4=CC=C(C=C4)Cl
Outline: as §1

[3] = compound: C1=CC2=C(C=CC(=C2)/C=C\3/C(=O)NC(=NCC4=CC=CS4)S3)N=C1
Outline: as §1

[4] = compound: C1=CC2=NC=CN=C2C=C1/C=C/3\C(=O)NC(=O)S3
Outline: as §1

[5] = compound: C1=CC=C(C=C1)C2=NC(=C(N2)C3=CC=NC=C3)C4=CC(=C(C=C4)Cl)O
Outline: as §1

[6] = compound: C1=CC=C2C(=C1)C3=NNC4=CC=CC(=C43)C2=O
Outline: as §1

[7] = compound: C1CCN(C1)C(=O)NC2=CC=CC(=C2)NC3=NC=C(C(=N3)NCCC4=CN=CN4)Br
Outline: as §1

[8] = compound: C1CN(CCC1(CC2=CC=C(C=C2)Cl)N)C3=NC=NC4=C3C=CN4
Outline: as §1

IRAK-1-4 Inhibitor I = compound: C1COCCN1CCN2C3=CC=CC=C3N=C2NC(=O)C4=CC(=CC=C4)[N+](=O)[O-] [IRAK-1-4 Inhibitor I]
Outline: as §1

ibrutinib = compound: C=CC(=O)N1CCC[C@@H](n2nc(-c3ccc(Oc4ccccc4)cc3)c3c(N)ncnc32)C1 [ibrutinib]
Outline: as §1

[9] = compound: CC(=O)c1cnc2ccc(-c3cc(Cl)c(O)c(Cl)c3)nc2c1N[C@H]1CC[C@H](CN(C)C)CC1
Outline: as §1

ralimetinib = compound: CC(C)(C)Cn1c(N)nc2ccc(-c3[nH]c(C(C)(C)C)nc3-c3ccc(F)cc3)nc21 [ralimetinib]
Outline: as §1

[10] = compound: CC(C)(O)CC(=O)NCCn1ccc2ncnc(Nc3ccc(Oc4cccc(C(F)(F)F)c4)c(Cl)c3)c21
Outline: as §1

[11] = compound: CC(C)C1=C2N=C(C=C(N2N=C1)NCC3=CC=CC=C3)NCCCCCCN
Outline: as §1

[12] = compound: CC1=C(C(CC(=O)N1)C2=CC=C(C=C2)C(F)(F)F)C(=O)NC3=C(C=C4C(=C3)C=NN4)F
Outline: as §1

[13] = compound: CC1=C(C2=C(C=C1)C(=O)C3=CC=CC=C3N2CCCN)C
Outline: as §1

[14] = compound: CC1=C(C=C(C=C1)NC(=O)C2=CC(=CC=C2)C(C)(C)C#N)NC3=CC4=C(C=C3)N=CN(C4=O)C
Outline: as §1

[15] = compound: CC1=C(C=C(C=C1)NC(=O)C2=CC(=CC=C2)N(C)C)NC(=O)C3=CC=C(C=C3)O
Outline: as §1

[16] = compound: CC1=CC=C(C=C1)SC2=C3C=C(SC3=CN=C2)C(=O)N
Outline: as §1

UniProt Q13042, sequence (Q13042 whole entry, looked up): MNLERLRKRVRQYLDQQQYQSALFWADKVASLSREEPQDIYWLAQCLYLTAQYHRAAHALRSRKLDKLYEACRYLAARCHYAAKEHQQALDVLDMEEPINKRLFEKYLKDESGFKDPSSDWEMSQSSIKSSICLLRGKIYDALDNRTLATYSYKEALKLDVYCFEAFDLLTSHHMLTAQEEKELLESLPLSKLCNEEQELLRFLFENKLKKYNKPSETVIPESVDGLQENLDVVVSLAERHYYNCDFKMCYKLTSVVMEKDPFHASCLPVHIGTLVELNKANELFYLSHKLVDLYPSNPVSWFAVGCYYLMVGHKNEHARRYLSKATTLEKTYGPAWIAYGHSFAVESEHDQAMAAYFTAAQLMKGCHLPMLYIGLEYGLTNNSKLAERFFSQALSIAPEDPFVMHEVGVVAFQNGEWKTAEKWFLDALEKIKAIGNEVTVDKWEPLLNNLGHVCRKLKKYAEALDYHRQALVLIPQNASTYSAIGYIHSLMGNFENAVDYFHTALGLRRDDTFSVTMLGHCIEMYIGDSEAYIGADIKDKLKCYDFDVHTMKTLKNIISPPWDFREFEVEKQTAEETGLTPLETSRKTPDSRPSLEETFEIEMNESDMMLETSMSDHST
UniProt Q9BYV8, sequence (Q9BYV8 whole entry, looked up): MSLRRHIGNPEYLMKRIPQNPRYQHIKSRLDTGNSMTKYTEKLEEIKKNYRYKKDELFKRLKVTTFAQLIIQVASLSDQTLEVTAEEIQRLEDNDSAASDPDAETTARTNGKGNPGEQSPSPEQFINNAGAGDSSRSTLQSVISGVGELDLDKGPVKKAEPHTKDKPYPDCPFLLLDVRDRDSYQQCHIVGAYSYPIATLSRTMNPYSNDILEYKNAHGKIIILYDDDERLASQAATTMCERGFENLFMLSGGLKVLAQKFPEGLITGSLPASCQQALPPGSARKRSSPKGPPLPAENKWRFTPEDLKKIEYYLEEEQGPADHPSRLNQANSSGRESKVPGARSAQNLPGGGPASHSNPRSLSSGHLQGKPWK
UniProt Q96SN8, sequence (Q96SN8 whole entry, looked up): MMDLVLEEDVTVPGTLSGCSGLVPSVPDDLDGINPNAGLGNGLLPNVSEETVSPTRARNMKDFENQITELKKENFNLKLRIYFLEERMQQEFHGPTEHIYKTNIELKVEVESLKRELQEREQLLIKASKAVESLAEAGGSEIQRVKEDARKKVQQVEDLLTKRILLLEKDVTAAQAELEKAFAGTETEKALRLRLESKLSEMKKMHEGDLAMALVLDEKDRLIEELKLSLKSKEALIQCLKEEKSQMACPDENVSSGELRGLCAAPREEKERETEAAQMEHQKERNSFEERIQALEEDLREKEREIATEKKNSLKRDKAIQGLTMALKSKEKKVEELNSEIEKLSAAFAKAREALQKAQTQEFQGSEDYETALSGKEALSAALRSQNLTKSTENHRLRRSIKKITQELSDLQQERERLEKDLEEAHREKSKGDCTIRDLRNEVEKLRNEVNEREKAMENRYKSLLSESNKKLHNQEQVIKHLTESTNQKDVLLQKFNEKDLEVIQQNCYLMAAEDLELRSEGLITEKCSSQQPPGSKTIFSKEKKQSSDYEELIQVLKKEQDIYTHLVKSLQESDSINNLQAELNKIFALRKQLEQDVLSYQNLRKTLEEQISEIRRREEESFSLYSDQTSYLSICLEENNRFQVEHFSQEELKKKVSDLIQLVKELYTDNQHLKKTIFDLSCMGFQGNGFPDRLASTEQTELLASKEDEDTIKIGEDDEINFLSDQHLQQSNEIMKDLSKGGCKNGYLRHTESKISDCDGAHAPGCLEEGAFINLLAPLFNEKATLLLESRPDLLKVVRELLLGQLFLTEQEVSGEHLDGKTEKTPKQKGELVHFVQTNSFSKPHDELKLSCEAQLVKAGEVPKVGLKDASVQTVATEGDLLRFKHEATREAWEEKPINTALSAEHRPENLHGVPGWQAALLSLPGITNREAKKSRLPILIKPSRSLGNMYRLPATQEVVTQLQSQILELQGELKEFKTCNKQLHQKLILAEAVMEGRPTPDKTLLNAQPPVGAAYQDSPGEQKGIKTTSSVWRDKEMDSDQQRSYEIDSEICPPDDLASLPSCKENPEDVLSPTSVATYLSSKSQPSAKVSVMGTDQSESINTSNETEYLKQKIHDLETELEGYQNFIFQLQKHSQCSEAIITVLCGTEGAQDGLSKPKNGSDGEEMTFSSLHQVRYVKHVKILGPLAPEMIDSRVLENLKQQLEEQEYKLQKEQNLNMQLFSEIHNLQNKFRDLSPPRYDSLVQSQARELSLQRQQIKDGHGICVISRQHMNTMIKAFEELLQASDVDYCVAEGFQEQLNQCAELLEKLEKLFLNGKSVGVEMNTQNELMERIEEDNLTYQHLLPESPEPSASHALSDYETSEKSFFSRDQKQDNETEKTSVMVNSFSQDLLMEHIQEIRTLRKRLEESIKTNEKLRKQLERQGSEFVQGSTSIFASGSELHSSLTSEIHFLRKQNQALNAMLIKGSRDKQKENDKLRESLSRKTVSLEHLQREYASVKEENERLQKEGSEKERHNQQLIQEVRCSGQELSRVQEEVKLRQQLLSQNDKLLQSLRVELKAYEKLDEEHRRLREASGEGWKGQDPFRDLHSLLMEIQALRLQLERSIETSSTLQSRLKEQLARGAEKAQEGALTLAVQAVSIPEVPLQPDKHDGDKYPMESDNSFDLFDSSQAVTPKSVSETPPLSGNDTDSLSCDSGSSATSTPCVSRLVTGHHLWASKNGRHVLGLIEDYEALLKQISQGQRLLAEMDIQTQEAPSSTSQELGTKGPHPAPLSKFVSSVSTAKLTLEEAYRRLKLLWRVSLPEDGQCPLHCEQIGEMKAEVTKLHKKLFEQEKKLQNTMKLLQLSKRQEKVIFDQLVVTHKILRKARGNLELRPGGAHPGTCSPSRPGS
UniProt P18859, sequence (P18859 whole entry, looked up): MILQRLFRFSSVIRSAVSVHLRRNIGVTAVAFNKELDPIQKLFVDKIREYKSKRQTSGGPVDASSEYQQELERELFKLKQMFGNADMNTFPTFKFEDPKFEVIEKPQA
UniProt O00748, sequence (O00748 whole entry, looked up): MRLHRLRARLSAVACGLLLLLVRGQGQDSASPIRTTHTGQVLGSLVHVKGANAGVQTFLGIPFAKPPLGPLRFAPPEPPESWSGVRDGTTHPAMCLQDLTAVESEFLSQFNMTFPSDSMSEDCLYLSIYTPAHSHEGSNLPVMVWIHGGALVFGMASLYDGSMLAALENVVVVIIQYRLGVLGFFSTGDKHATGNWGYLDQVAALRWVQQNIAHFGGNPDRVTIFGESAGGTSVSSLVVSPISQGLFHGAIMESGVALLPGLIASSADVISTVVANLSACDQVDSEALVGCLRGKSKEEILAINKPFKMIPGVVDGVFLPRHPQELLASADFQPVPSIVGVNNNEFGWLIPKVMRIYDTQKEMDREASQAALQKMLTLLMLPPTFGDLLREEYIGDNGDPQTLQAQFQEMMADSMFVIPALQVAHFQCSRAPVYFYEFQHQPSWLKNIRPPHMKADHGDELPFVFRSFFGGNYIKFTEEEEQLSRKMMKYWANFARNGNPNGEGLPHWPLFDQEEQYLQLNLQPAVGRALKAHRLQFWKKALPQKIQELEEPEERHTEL
UniProt Q8NDD1, sequence (Q8NDD1 whole entry, looked up): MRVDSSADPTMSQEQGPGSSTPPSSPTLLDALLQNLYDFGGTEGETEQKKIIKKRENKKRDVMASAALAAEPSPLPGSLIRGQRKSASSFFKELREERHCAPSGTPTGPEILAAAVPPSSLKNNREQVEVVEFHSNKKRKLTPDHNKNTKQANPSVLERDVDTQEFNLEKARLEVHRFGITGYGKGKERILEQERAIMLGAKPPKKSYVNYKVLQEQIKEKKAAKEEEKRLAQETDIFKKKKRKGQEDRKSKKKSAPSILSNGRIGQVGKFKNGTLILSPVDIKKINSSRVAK
UniProt Q8TAP6, sequence (Q8TAP6 whole entry, looked up): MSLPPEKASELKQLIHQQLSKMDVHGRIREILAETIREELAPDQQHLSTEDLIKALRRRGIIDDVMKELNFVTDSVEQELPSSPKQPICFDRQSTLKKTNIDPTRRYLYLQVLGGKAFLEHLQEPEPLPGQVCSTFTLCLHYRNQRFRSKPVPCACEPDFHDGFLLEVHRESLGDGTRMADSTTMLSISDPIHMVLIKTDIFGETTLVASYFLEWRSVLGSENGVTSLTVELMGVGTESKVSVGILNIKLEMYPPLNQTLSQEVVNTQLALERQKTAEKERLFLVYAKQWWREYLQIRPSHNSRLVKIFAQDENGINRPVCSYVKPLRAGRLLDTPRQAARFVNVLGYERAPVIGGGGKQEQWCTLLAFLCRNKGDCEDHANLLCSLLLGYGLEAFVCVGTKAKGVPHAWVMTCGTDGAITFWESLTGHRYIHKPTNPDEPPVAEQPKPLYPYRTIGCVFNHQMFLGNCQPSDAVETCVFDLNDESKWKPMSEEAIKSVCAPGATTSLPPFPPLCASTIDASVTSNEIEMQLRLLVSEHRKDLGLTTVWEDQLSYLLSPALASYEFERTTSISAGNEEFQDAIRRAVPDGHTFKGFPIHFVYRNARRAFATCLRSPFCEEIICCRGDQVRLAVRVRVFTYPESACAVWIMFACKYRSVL
UniProt P14635, sequence (P14635 whole entry, looked up): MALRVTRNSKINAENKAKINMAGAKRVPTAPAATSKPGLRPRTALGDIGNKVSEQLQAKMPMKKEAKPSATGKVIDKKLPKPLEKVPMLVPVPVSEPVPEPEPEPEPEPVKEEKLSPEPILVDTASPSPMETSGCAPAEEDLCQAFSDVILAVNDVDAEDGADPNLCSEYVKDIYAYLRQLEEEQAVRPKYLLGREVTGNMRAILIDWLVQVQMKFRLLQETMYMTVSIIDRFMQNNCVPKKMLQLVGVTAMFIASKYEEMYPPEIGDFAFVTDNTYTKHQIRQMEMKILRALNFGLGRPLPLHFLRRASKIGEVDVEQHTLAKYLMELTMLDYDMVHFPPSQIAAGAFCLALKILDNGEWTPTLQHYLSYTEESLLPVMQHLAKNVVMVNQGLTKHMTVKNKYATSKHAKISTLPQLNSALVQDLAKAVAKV

Target | log2 fold change (erlotinib) | log2 fold change [1] | log2 fold change [2] | log2 fold change [3] | log2 fold change [4] | log2 fold change [5] | log2 fold change [6] | log2 fold change [7] | log2 fold change [8] | log2 fold change (IRAK-1-4 Inhibitor I) | log2 fold change (ibrutinib) | log2 fold change [9] | log2 fold change (ralimetinib) | log2 fold change [10] | log2 fold change [11] | log2 fold change [12] | log2 fold change [13] | log2 fold change [14] | log2 fold change [15] | log2 fold change [16]
CCNB1 (UniProt P14635) | -0.013 | 0.008 | 0.032 | -0.019 | 0.01 | 0.001 | -0.11 | -0.034 | 0.026 | 0.01 | -0.01 | 0.503 (active) | 0.009 | -0.045 | -0.012 | -0.005 | 0.003 | 0.044 | -0.002 | 0
CEP76 (UniProt Q8TAP6) | 0.005 | -0.033 | 0.012 | 0.053 | -0.072 | -0.003 | 0.052 | -0.002 | 0 | 0.056 | -0.004 | 0.081 | 0.019 | 0.003 | -0.002 | -0.019 | -0.063 | 0.051 | 0 | -0.005
CES2 isoform 4 (UniProt O00748) | -0.014 | 0.006 | -0.012 | 0.041 | -0.035 | 0.087 | -0.067 | 0.053 | -0.031 | 0.075 | 0.431 (active) | -0.048 | -0.031 | 0.057 | -0.004 | 0.202 | -0.128 | 0.079 | -0.019 | -0.025
CHCHD4 isoform 2 (UniProt Q8N4Q1) | -0.069 | -0.06 | -0.068 | -0.028 | -0.111 | -0.018 | -0.073 | -0.044 | 0.009 | 0.016 | 0.076 | -0.041 | 0.034 | -0.091 | -0.015 | 0.076 | 0.002 | 0.039 | 0 | 0.013
CDC16 (UniProt Q13042) | -0.006 | -0.067 | -0.051 | 0.031 | -0.009 | 0.006 | 0.019 | 0.027 | -0.056 | -0.004 | 0.02 | 0.019 | 0.025 | -0.022 | 0.012 | -0.006 | 0.04 | -0.029 | -0.005 | 0.025
CDK5RAP2 (UniProt Q96SN8) | 0.037 | 0.159 | -0.021 | -0.008 | -0.09 | -0.011 | -0.025 | -0.016 | 0.001 | -0.026 | -0.022 | 0.268 (active) | -0.006 | 0.01 | -0.019 | -0.001 | -0.044 | -0.007 | 0.003 | 0.067
ATP5PF isoform 2 (UniProt P18859) | 0.063 | 0.107 | -0.021 | 0.011 | 0.017 | 0.05 | -0.01 | -0.003 | 0.09 | -0.026 | 0.069 | -0.055 | -0.003 | 0.063 | -0.053 | -0.032 | -0.055 | 0.026 | 0.05 | 0.083
CEP41 (UniProt Q9BYV8) | -0.068 | -0.125 | 0.006 | -0.007 | 0.016 |  | 0.019 | -0.035 | 0.03 |  | 0.014 | 0.045 |  |  | 0.021 | -0.025 | 0.095 | 0.011 |  | -0.031
C1orf131 isoform 5 (UniProt Q8NDD1) | -0.006 | -0.094 | 0.051 | -0.058 |  | -0.013 | -0.001 | -0.062 | -0.011 | 0.067 |  | 0.041 | 0.06 | -0.056 | 0.028 | -0.016 | -0.071 | 0.08 | 0.025 | -0.043
